Screens (PubChem BioAssay)
Shown are actives, neighbours in structure and some others; about 1.2% of the full set was active somewhere.
Rv3671c protease: Rv3671c (M. tuberculosis) protease inhibition | AID 2606 | inhibition, % at 5.96 µM | actives 0.048% (n = 320,000); in the data active = inhibition above about 38%;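 note: extracellular domain of Rv3671c used as enzyme; 0% = enzyme with DMSO and 100% = no enzyme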
Target sequence (P9WHR9 whole entry, looked up, the tested form may be a part): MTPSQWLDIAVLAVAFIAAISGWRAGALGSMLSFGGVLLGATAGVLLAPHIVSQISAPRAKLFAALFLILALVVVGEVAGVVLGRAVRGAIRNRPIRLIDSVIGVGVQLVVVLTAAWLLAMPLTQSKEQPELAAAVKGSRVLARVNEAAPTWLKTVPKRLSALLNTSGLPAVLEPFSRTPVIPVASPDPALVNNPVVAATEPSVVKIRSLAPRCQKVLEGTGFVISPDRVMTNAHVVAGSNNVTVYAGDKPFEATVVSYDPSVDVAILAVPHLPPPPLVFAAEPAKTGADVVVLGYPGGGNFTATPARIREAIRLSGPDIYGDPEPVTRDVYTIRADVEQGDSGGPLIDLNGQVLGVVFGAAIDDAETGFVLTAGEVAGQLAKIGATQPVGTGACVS
Mtb UGM inh: Mtb UDP-galactopyranose mutase inhibition; P9WIQ1; purified UGM, fluorescence polarization probe displacement; inhibition, % at 10 µM; actives 0.06% (n = 320,000); AID 504406; in the data active = inhibition above about 10%, passing the limit was not always enough
Mtb betalactam: beta-lactam sensitization of Mtb H37Rv; actives 0.27% (n = 330,000); inhibition, % at 25 µM; AID 434955; M. tuberculosis H37Rv growth with meropenem, percent inhibition;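 note: growth measured after seven days incubation then overnight dye step; 0% = bacteria only wells and 100% = bacteria with antibiotic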
CCHFV vOTU inh: CCHFV vOTU protease inhibition. inhibition, % at 11.5 µM. AID 651958. Pep-AMC fluorescence. actives 0.55% (n = 370,000); in the data active = inhibition above about 30%; note: 0% = vehicle wells with enzyme and 100% = no enzyme wells
RecA intein inh: blocks M. tuberculosis RecA intein splicing. cell-free RecA intein splicing, fluorescence. inhibition, % (test concentration not listed). actives 0.75% (n = 290,000); in the data active = inhibition above about 30%;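 note: 0% = vehicle wells and 100% = reference inhibitor control wells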
GFP chromo cs: counter-screen: blocks GFP chromophore formation; shares compounds with RecA intein inh; cell-free GFP chromophore formation, fluorescence; EC50, µM; actives 83% (n = 2,100)
Starred values were filed as active, the others as inactive; i = inactive; nt = not tested or not shown. Unless noted, the rule behind the calls is not given here.

SMILES	Rv3671c protease	Mtb UGM inh	Mtb betalactam	CCHFV vOTU inh	RecA intein inh	GFP chromo cs
COC(=O)CN1C(=O)C2(C(C#N)=C(N)Oc3c2c(C)nn3-c2ccccc2)c2ccccc21 (stereo unspecified)	5	0	-2	15	75*	15*
Cc1[nH][nH]c(=O)c1C(c1ccc(-c2ccc(Cl)c(C(=O)O)c2)o1)c1c(C)[nH][nH]c1=O	nt	nt	nt	24	nt	nt
CCCc1c(C(=O)NNc2cccc(Cl)c2)cnn1-c1ccccc1	-5	0	93	1	32*	>38
CN(c1ccccc1)c1nc(N)c([N+](=O)[O-])c(N2CCCCC2)n1	-2	-2	2	1	10	nt
Cc1cc(Sc2nnc(N)s2)c2ccccc2n1	-3	4	70	-6	11	nt
COc1ccc(Cn2cc(CN3[C@@H](CC(C)C)COc4cccc(F)c4S3(=O)=O)nn2)cc1	nt	nt	nt	-2	nt	nt
C=CCCC(=O)N1C[C@H]2CON(C)[C@H]2C[C@H]1c1ccccc1Br	nt	nt	nt	-6	nt	nt
COCc1cc(C)nc2sc(C(=O)Nc3ccccc3F)c(N)c12	5	0	6	-13	nt	nt
Nc1nn2c(-c3ccccc3)cc(=O)[nH]c2c1N=Nc1ccc(O)cc1	9	0	43	-8	52*	2*
CCOC(=O)C1CCN(Cc2ccc3ccccc3c2)CC1	nt	0	-2	-14	-1	nt
CCCCCCCCN1C(=O)[C@H](CC(=O)NCC2CCCCC2)C[C@@]2(C(=O)OC)CC(C)(C)CC=C12	nt	nt	nt	26	nt	nt
CN1C(=O)/C(=C/c2ccc(-c3ccccc3[N+](=O)[O-])o2)SC1=Nc1ccc(Cl)c(C(=O)O)c1	-50	4	9	10	45*	23*
CCN(CC)CCN1C(=O)c2cccc3cc(N)cc(c23)C1=O	0	5	1	23	46*	0.42*
CC(C)Cn1c(N)c(C(=O)COC(=O)c2ccc(Cl)cc2)c(=O)n(C)c1=O	5	0	0	16	6	nt
COc1ccc(C2C(C(C)=O)=C(O)C(=O)N2c2nc3ccccc3s2)cc1OC (stereo unspecified)	-4	0	-2	14	-2	nt
COc1ccc(C(=O)Nc2ccc(O)c3ccccc23)cc1OC	-4	-1	-7	6	98*	15*
Cc1nn(-c2ccccc2)c2c1C(c1ccccc1)C(C#N)=C(N)O2 (stereo unspecified)	-130	0	8	14	54*	29*
CC(C)c1nnc(NC(=O)CCS(=O)(=O)c2nc(-c3cccs3)cc(C(F)(F)F)n2)s1	-10	-1	7	13	32*	>38
Cc1ccccc1OCC(=O)Nc1ccccc1N1CCCCC1	-5	1	nt	-8	32*	>38
CCCCn1[nH]c(-c2ccccc2)cc1=O	-147	0	9	4	97*	2.8*
O=C(CSc1nc2ccccc2nc1SCC(=O)N1CCOCC1)N1CCOCC1	4	-1	-20	17	32*	>38
CCN(CC)CCN1C(=O)C(O)=C(C(C)=O)C1c1ccccc1[N+](=O)[O-] (stereo unspecified)	-14	1	3	17	77*	7.8*
CCOc1ccc(N2C(=O)/C(=C\c3ccc(OC)c(O)c3)S(=O)(=O)C2c2cccc([N+](=O)[O-])c2)cc1 (stereo unspecified)	-2	1	81	-5	82*	14*
CCOC(=O)c1c(NCC2CCCO2)c2ccccc2[nH]c1=O (stereo unspecified)	-6	-1	6	-8	-3	nt
CCC(C(=O)Nc1ccccc1N1CCCC1)c1ccccc1F (stereo unspecified)	nt	nt	nt	8	nt	nt
SMILES	Rv3671c protease	Mtb UGM inh	Mtb betalactam	CCHFV vOTU inh	RecA intein inh	GFP chromo cs
Cc1cccc(N2CC(C(=O)OCC(=O)Nc3sccc3C(N)=O)CC2=O)c1C (stereo unspecified)	4	2	-6	2	nt	nt
c1cc2c3c(cccc3c1)NC1(CCCCCC1)N2	-8	-1	100	5	26	nt
CCOC(=O)c1cccc(NC(=O)CN(C)S(=O)(=O)c2ccco2)c1	nt	nt	nt	5	nt	nt
COc1cc(C(=O)CSc2nnc(-c3ccc(O)cc3)n2CC2CCCO2)ccc1NC(C)=O (stereo unspecified)	-6	2	-3	7	36*	>38
Cc1cc(C(=O)Cn2ncc(Cl)c(Cl)c2=O)c(C)n1CC(F)(F)F	-3	-3	100	3	36*	6*
O=C(N[C@H](Cc1ccccc1)C(=O)N1CCN(C(=O)N2CCOCC2)CC1)[C@H]1O[C@@H](n2ccc(=O)[nH]c2=O)[C@H](O)[C@@H]1O	nt	nt	nt	-6	nt	nt
CN(C)CCNC(=O)c1ccc(Cl)s1	-2	0	-10	-6	6	nt
O=C(CSc1nc2ccccc2nc1SCC(=O)N1CCCCC1)N1CCCCC1	-4	-2	-2	5	0	nt
COc1cccc(N(C(=O)CCl)C(C(=O)NCCc2ccccc2)c2cccs2)c1 (stereo unspecified)	7	-1	65	-12	73*	3.3*
CCS(=O)(=O)c1ncc(Cl)c(C(=O)Nc2ccc(S(=O)(=O)N(C)c3ccccc3)cc2)n1	-176	0	11	8	97*	1.6*
CCc1ccc(Nc2n[n+](-c3ccccc3)c(-c3c(Cl)cccc3Cl)s2)cc1	12	2	100	0	49*	16*
Cc1cc(C)c(C2C(C#N)=C(N)Oc3n[nH]c(C)c32)cc1CN1CCOCC1 (stereo unspecified)	1	0	-7	nt	-2	nt
COc1ccc(Nc2nc(N3CCCCC3)nc3ccccc23)c(OC)c1	9	0	91	-4	93*	>38
CC[C@@]1(O)C(=O)OCc2c1cc1n(c2=O)Cc2cc3c(CN(C)C)c(O)ccc3nc2-1	6	34*	0	-20	i	nt
CCOC(=O)C1=C(C)n2c(s/c(=C/c3cccc([N+](=O)[O-])c3)c2=O)=NC1c1ccc(O)c(OC)c1 (stereo unspecified)	8	3	nt	-13	35*	36*
COC(=O)c1cc(NC(=O)Nc2ccccc2OC)cc(C(=O)OC)c1	-13	-4	9	-4	40*	>38
O=C(CSc1c2c(nc3cc(Cl)ccc13)CCCC2)NCc1ccco1	-4	4	2	1	30*	>38
CCCCCCN1CCS(=O)(=O)N(Cc2ccc(C)cc2)C(C(=O)OC)C1 (stereo unspecified)	nt	nt	nt	14	nt	nt
CC(=O)NC(=S)c1c(N)n(Cc2ccccc2)c(=O)n(C)c1=O	0	-2	5	nt	33*	>38
COC(=O)C1CN(Cc2ccc(C)cc2)CCS(=O)(=O)N1Cc1cn(Cc2ccc(Cl)cc2)nn1 (stereo unspecified)	nt	nt	nt	10	nt	nt
COC(=O)[C@]12C[C@H](CC(=O)N3CCN(C(=O)C4CC4)CC3)C(=O)N(CCc3ccc(OC)c(OC)c3)C1=C[C@H](C(C)(C)C)O[C@@H]2C	nt	nt	nt	1	nt	nt
CNc1ccccc1/C(O)=C(\C#N)C(=O)NCc1cccc2ccccc12	nt	nt	nt	4	nt	nt
CCO/C=C1\C(=O)N(c2ccccc2)C(=O)c2ccccc21	-7	-3	2	nt	nt	nt
CCOc1ccc(N2C(=O)/C(=C\c3ccc(O)c(OC)c3)S(=O)(=O)C2c2cccc([N+](=O)[O-])c2)cc1 (stereo unspecified)	-2	1	-9	7	88*	2.5*
